{
  "source": "PubChem BioAssay (NCI)",
  "note": "The panel holds about 79,000 compounds, 15% with a hit somewhere; the sample as a whole holds those more often. Unmarked numbers belong to inactive results. Active and inactive are the calls of the source. Rule as the data show it: active = growth inhibition above about 70%; inactive = the rest.",
  "data": [
    {"assay": "NCI Yeast Anticancer Drug Screen. Data for the cln2 rad14 strain (AID 165);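 also: 0% = growth equal to vehicle treated cultures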", "conditions": "S. cerevisiae cln2 rad14 strain, at 50.0 µM, hits give high values", "in_short": "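Test compounds were added to cln2 rad14 yeast cultures; inhibition of growth was then determined by comparison with vehicle treatment.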", "values": [
      {"smiles": "O=S(=O)(CS(=O)(=O)c1ccccc1Br)c1ccccc1Br", "growth inhibition": "13%"},
      {"smiles": "c1ccc2c(c1)C1CC3N=NC1C23", "note": "(stereo not given)", "growth inhibition": "-20.1%"},
      {"smiles": "O=C1C(=O)N(CN2CCCCC2)c2ccccc21", "growth inhibition": "10.9%"},
      {"smiles": "CCCCOc1ccccc1C(=O)OC", "growth inhibition": "-0.6%"},
      {"smiles": "CC(=O)NCCc1ccc(OC(C)=O)c(OC(C)=O)c1", "growth inhibition": "6.45%"},
      {"smiles": "CC(NC(=O)C(Cc1ccccc1)NC(=O)OCc1ccccc1)C(=O)NC1C(CO)OC(n2cnc3c(N)ncnc32)C1O", "note": "(stereo not given)", "growth inhibition": "-1.1%"},
      {"smiles": "Cc1cc(C(C)(C)CC(=O)O)cc(C)c1C", "growth inhibition": "43.6%"},
      {"smiles": "CC(=O)NC(CCCN)C(=O)NCc1ccccc1", "note": "(stereo not given)", "growth inhibition": "17.5%"},
      {"smiles": "CCCCCCCCCC(=O)OCCCC(CCCOC(=O)CCCCCCCCC)OC(=O)CCCCCCCCC", "growth inhibition": "-23.9%"},
      {"smiles": "Cc1ccc(Nc2nnc(-c3ccc4c(c3)OCO4)o2)c(C)c1", "growth inhibition": "-2.15%"},
      {"smiles": "C(=C\\C[P+](c1ccccc1)(c1ccccc1)c1ccccc1)/C[P+](c1ccccc1)(c1ccccc1)c1ccccc1", "growth inhibition": "-5.55%"},
      {"smiles": "CCCCn1c2nc3ccccc3c-2nc2cc(OC)c(OC)cc21", "growth inhibition": "5.5%"},
      {"smiles": "CCOc1ccc(NC(=O)Nc2cccc(Cl)c2C)cc1", "growth inhibition": "-13.8%"},
      {"smiles": "Ic1ccc(Nc2ncnc3sc4c(c23)CCCC4)cc1", "growth inhibition": "15.8%"},
      {"smiles": "CC(=O)Oc1cccc(CN2CCc3ccccc3C2)c1", "growth inhibition": "-31.2%"},
      {"smiles": "CN(C)c1ccc(C=C(C(=O)O)C(=O)O)cc1", "growth inhibition": "19.4%"},
      {"smiles": "COc1ccc(OC)c(NC(=O)Nc2cc(Cl)ccc2C)c1", "growth inhibition": "-6.1%"},
      {"smiles": "COC1OC(C)CC(O)C1O", "note": "(stereo not given)", "growth inhibition": "-57.6%"},
      {"smiles": "COCCNC(c1ccccc1)C(O)c1ccccc1", "note": "(stereo not given)", "growth inhibition": "-33%"},
      {"smiles": "C[N+](C)(C)/N=C/c1ccc(O)c(O)c1", "growth inhibition": "-16%"},
      {"smiles": "COc1cc(C(C)O)c[n+](Cc2ccccc2)c1", "note": "(stereo not given)", "growth inhibition": "3.6%"},
      {"smiles": "COc1ccc(NC(=O)CC(=O)n2nc(-c3ccccc3)c(N=Nc3ccccc3C)c2-c2ccccc2)cc1", "growth inhibition": "7.8%"},
      {"smiles": "COC1OCC(NC(=O)CNC(=O)CCCCCCCCCCCCC(C)C)C(O)C1O", "note": "(stereo not given)", "growth inhibition": "32.5%"},
      {"smiles": "O=S1(=O)C2CCC(C2)C1Cl", "note": "(stereo not given)", "growth inhibition": "-18.9%"},
      {"smiles": "NC(N)=NNC(=S)S", "growth inhibition": "5.1%"},
      {"smiles": "COC(=O)C(=[N+]=[N-])C(=O)c1cccc([N+](=O)[O-])c1", "growth inhibition": "17.2%"},
      {"smiles": "Clc1ccc2oc(N3CCOCC3)nc2c1", "growth inhibition": "-13.4%"},
      {"smiles": "O.[Cl][Pt].[NH-]CC[S-]", "growth inhibition": "-9.6%"},
      {"smiles": "CCC(/C=C\\C(C)C1CCC2C3CC=C4CC(OC)CCC4(C)C3CCC12C)C(C)C", "note": "(stereo not given)", "growth inhibition": "20.6%"},
      {"smiles": "ClC[P+](c1ccccc1)(c1ccccc1)c1ccccc1", "growth inhibition": "11.6%"},
      {"smiles": "CCCCCCCCCCN=C(N)CSSCC(N)=NCCCCCCCCCC", "growth inhibition": "92.8% (active)"},
      {"smiles": "COc1ccc(OC)c2cc3c(cc12)C(=O)C(C)=C(C)C3=O", "growth inhibition": "-30%"},
      {"smiles": "CCCCCOCC(O)CNCCNCC(O)COCCCCC", "note": "(stereo not given)", "growth inhibition": "-55.6%"},
      {"smiles": "CC[n+]1c(C)sc2cc(Cl)c(-c3ccccc3)cc21", "growth inhibition": "-6.25%"},
      {"smiles": "C=CCC[P+](c1ccccc1)(c1ccccc1)c1ccccc1", "growth inhibition": "-3.4%"},
      {"smiles": "Nc1nnc2nc(C(C(=O)/C=C\\c3cccc(O)c3)c3nc4nnc(N)n4[nH]c3=O)c(=O)[nH]n12", "growth inhibition": "1.65%"},
      {"smiles": "C/C(=N\\[N+](C)(C)C)c1ccc2ccccc2c1", "growth inhibition": "5.5%"},
      {"smiles": "C=CCCC(C)(C(=O)OCC)C(=O)OCC", "growth inhibition": "-30.3%"},
      {"smiles": "O=C(/C=C/C=C/c1ccccc1)CCc1ccccc1", "growth inhibition": "30.6%"},
      {"smiles": "C[C@H]1C[C@H]2[C@@H]3CC[C@@]4(OCC4=O)[C@@]3(C)C[C@H](O)[C@]2(F)[C@@]2(C)C=CC(=O)C=C12", "growth inhibition": "-34.9%"}
    ]},
    {"assay": "NCI Yeast Anticancer Drug Screen. Data for the bub3 strain (AID 167)", "conditions": "S. cerevisiae bub3 mutant strain, at 50.0 µM, hits give high values", "in_short": "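Screening used yeast with an engineered genetic alteration affecting cell cycle control. Compound-exposed cultures were compared with vehicle cultures, and reduced growth was taken as inhibition.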", "values": [
      {"smiles": "O=S(=O)(CS(=O)(=O)c1ccccc1Br)c1ccccc1Br", "growth inhibition": "1.95%"},
      {"smiles": "c1ccc2c(c1)C1CC3N=NC1C23", "note": "(stereo not given)", "growth inhibition": "3.8%"},
      {"smiles": "O=C1C(=O)N(CN2CCCCC2)c2ccccc21", "growth inhibition": "22.4%"},
      {"smiles": "CCCCOc1ccccc1C(=O)OC", "growth inhibition": "9.4%"},
      {"smiles": "CC(=O)NCCc1ccc(OC(C)=O)c(OC(C)=O)c1", "growth inhibition": "23.4%"},
      {"smiles": "CC(NC(=O)C(Cc1ccccc1)NC(=O)OCc1ccccc1)C(=O)NC1C(CO)OC(n2cnc3c(N)ncnc32)C1O", "note": "(stereo not given)", "growth inhibition": "-2.5%"},
      {"smiles": "Cc1cc(C(C)(C)CC(=O)O)cc(C)c1C", "growth inhibition": "54%"},
      {"smiles": "CC(=O)NC(CCCN)C(=O)NCc1ccccc1", "note": "(stereo not given)", "growth inhibition": "-3.45%"},
      {"smiles": "CCCCCCCCCC(=O)OCCCC(CCCOC(=O)CCCCCCCCC)OC(=O)CCCCCCCCC", "growth inhibition": "-16.4%"},
      {"smiles": "Cc1ccc(Nc2nnc(-c3ccc4c(c3)OCO4)o2)c(C)c1", "growth inhibition": "-4%"},
      {"smiles": "C(=C\\C[P+](c1ccccc1)(c1ccccc1)c1ccccc1)/C[P+](c1ccccc1)(c1ccccc1)c1ccccc1", "growth inhibition": "-2.75%"},
      {"smiles": "CCCCn1c2nc3ccccc3c-2nc2cc(OC)c(OC)cc21", "growth inhibition": "12.2%"},
      {"smiles": "CCOc1ccc(NC(=O)Nc2cccc(Cl)c2C)cc1", "growth inhibition": "9.85%"},
      {"smiles": "Ic1ccc(Nc2ncnc3sc4c(c23)CCCC4)cc1", "growth inhibition": "7.25%"},
      {"smiles": "CC(=O)Oc1cccc(CN2CCc3ccccc3C2)c1", "growth inhibition": "8.8%"},
      {"smiles": "CN(C)c1ccc(C=C(C(=O)O)C(=O)O)cc1", "growth inhibition": "15.7%"},
      {"smiles": "COc1ccc(OC)c(NC(=O)Nc2cc(Cl)ccc2C)c1", "growth inhibition": "19.2%"},
      {"smiles": "COC1OC(C)CC(O)C1O", "note": "(stereo not given)", "growth inhibition": "2.7%"},
      {"smiles": "COCCNC(c1ccccc1)C(O)c1ccccc1", "note": "(stereo not given)", "growth inhibition": "7.5%"},
      {"smiles": "C[N+](C)(C)/N=C/c1ccc(O)c(O)c1", "growth inhibition": "-14.9%"},
      {"smiles": "COc1cc(C(C)O)c[n+](Cc2ccccc2)c1", "note": "(stereo not given)", "growth inhibition": "-18.9%"},
      {"smiles": "COc1ccc(NC(=O)CC(=O)n2nc(-c3ccccc3)c(N=Nc3ccccc3C)c2-c2ccccc2)cc1", "growth inhibition": "21.1%"},
      {"smiles": "COC1OCC(NC(=O)CNC(=O)CCCCCCCCCCCCC(C)C)C(O)C1O", "note": "(stereo not given)", "growth inhibition": "-8.1%"},
      {"smiles": "O=S1(=O)C2CCC(C2)C1Cl", "note": "(stereo not given)", "growth inhibition": "-1.05%"},
      {"smiles": "NC(N)=NNC(=S)S", "growth inhibition": "20.3%"},
      {"smiles": "COC(=O)C(=[N+]=[N-])C(=O)c1cccc([N+](=O)[O-])c1", "growth inhibition": "3.2%"},
      {"smiles": "Clc1ccc2oc(N3CCOCC3)nc2c1", "growth inhibition": "15.7%"},
      {"smiles": "O.[Cl][Pt].[NH-]CC[S-]", "growth inhibition": "1.3%"},
      {"smiles": "CCC(/C=C\\C(C)C1CCC2C3CC=C4CC(OC)CCC4(C)C3CCC12C)C(C)C", "note": "(stereo not given)", "growth inhibition": "-3.5%"},
      {"smiles": "ClC[P+](c1ccccc1)(c1ccccc1)c1ccccc1", "growth inhibition": "24.8%"},
      {"smiles": "CCCCCCCCCCN=C(N)CSSCC(N)=NCCCCCCCCCC", "growth inhibition": "95% (active)"},
      {"smiles": "COc1ccc(OC)c2cc3c(cc12)C(=O)C(C)=C(C)C3=O", "growth inhibition": "-1.3%"},
      {"smiles": "CCCCCOCC(O)CNCCNCC(O)COCCCCC", "note": "(stereo not given)", "growth inhibition": "-23.2%"},
      {"smiles": "CC[n+]1c(C)sc2cc(Cl)c(-c3ccccc3)cc21", "growth inhibition": "-3.25%"},
      {"smiles": "C=CCC[P+](c1ccccc1)(c1ccccc1)c1ccccc1", "growth inhibition": "9.1%"},
      {"smiles": "Nc1nnc2nc(C(C(=O)/C=C\\c3cccc(O)c3)c3nc4nnc(N)n4[nH]c3=O)c(=O)[nH]n12", "growth inhibition": "-5.35%"},
      {"smiles": "C/C(=N\\[N+](C)(C)C)c1ccc2ccccc2c1", "growth inhibition": "-6%"},
      {"smiles": "C=CCCC(C)(C(=O)OCC)C(=O)OCC", "growth inhibition": "1.45%"},
      {"smiles": "O=C(/C=C/C=C/c1ccccc1)CCc1ccccc1", "growth inhibition": "16.2%"},
      {"smiles": "C[C@H]1C[C@H]2[C@@H]3CC[C@@]4(OCC4=O)[C@@]3(C)C[C@H](O)[C@]2(F)[C@@]2(C)C=CC(=O)C=C12", "growth inhibition": "17.4%"}
    ]}
  ]
}
